The conditions of assay [1]: Ebola virus entry assay, green fluorescence channel.
For assay [2] the following is noted: Ebola virus entry assay, blue channel fluorescence.

For some of these results: Entries with a potency or affinity are not part of this list. The source made the active and inactive calls. How the calls were made is not given here. Peptide text beside a SMILES is read from it.
Wherever efficacy is given: 0% is about no effect.

For the compound `CCCCCCCC/C=C/C(=O)O`, in assay [1], the efficacy is 20.4% (inactive). Further, in assay [2], the call was inactive.
On to `CC(C)Cn1cnc2c(N)nc3ccccc3c21`, for which, in assay [1], the efficacy was -30.7% (inactive). Further, the compound was called inactive in assay [2].
The corresponding values for `Nc1cc(=O)[nH]c(N)n1` are -17.6% (inactive) and “inactive”.
As for `COc1ccc2cccc(CCNC(C)=O)c2c1`, the efficacy in assay [1] is -16.7% (inactive). Moreover, in assay [2], the call was inactive.
The corresponding values for `COc1cc(NS(=O)(=O)c2ccc(N)cc2)nc(C)n1` are -19.1% (inactive) and “inactive”.
With `CCCCCCCCCCOc1cc2c(=O)c(C(=O)OCC)c[nH]c2cc1OCC`, the efficacy in assay [1] was 11% (inactive). In assay [2], the compound was classed as inactive.
For `CC(=O)c1ccc(OCC(=O)N2CCCCC2)cc1`, in that order: -14.3% (inactive) and “inactive”.
The corresponding values for `OC[C@@H](O)[C@@H](O[C@@H]1O[C@H](CO)[C@H](O)[C@H](O)[C@H]1O)[C@H](O)[C@@H](O)CO` are -17.2% (inactive) and “inactive”.
Turning to `C[N+]1(C)[C@@H]2CC(OC(=O)[C@H](CO)c3ccccc3)C[C@H]1[C@@H]1O[C@@H]12` (some centres undefined), the efficacy in assay [1] is 12.9% (inactive). Also, the result in assay [2] was inactive.
Turning to `O=C(OOC(=O)c1ccccc1)c1ccccc1`, in assay [1], the efficacy is -19.5% (inactive). Besides, in assay [2], the compound was classed as inactive.
The corresponding values for `NS(=O)(=O)c1cc(-c2nn[nH]n2)c(NCc2cccs2)cc1Cl` are -20.9% (inactive) and “inactive”.
For `O=C(O)c1[nH]n(-c2ccc(S(=O)(=O)O)cc2)c(=O)c1N=Nc1ccc(S(=O)(=O)O)cc1`, in that order: 23% (inactive) and “inactive”.
On to `COc1c2occc2cc2ccc(=O)oc12`, for which, in assay [1], the efficacy was -15% (inactive). Moreover, the result in assay [2] was inactive.
For `O=C(O)CCc1nc2ccccc2[nH]1`, in that order: -21.2% (inactive) and “inactive”.
The corresponding values for `CCCCCCOc1ccccc1C(N)=O` are -13.5% (inactive) and “inactive”.
The corresponding values for `Cc1ccc(S(=O)(=O)NC(=O)NC2CCCCCCC2)cc1` are -10.6% (inactive) and “inactive”.
Regarding `CC(=O)Nc1ccc(OC(=O)c2ccccc2OC(C)=O)cc1`, the efficacy in assay [1] is -28.5% (inactive). Besides, in assay [2], the result was inactive.
As for `CCC(Cc1c(I)cc(I)c(N)c1I)C(=O)O` (centres undefined), the efficacy in assay [1] is -15.6% (inactive). The compound was called inactive in assay [2].
The corresponding values for `O=C(Nc1ccc(Br)cc1)c1cc(Br)cc(Br)c1O` are -20.2% (inactive) and “inactive”.
For `O=C(NCCO[N+](=O)[O-])c1cccnc1`, in that order: -12.5% (inactive) and “inactive”.
In the case of `N#CC1(c2ccc(F)cc2)CCC(=O)CC1`, in assay [1], the efficacy was 28.6% (inactive). For the same compound, the outcome in assay [2] was inactive.
The corresponding values for `CC(O)C(=O)O` (centres undefined) are 12.5% (inactive) and “inactive”.
Turning to `O=C(O)Cc1ccc(OCCNC[C@H](O)c2ccccc2)cc1`, the efficacy in assay [1] is -33.3% (inactive). Also, in assay [2], the call was inactive.
For `CCN1CCC[C@H]1CNC(=O)c1cc(S(N)(=O)=O)ccc1OC`, in that order: -21.3% (inactive) and “inactive”.
For `Cc1cc(NS(=O)(=O)c2ccc(N)cc2)no1`, in that order: 21.6% (inactive) and “inactive”.
The corresponding values for `O=C1CC2(CCCC2)CC(=O)N1` are -26.6% (inactive) and “inactive”.
Regarding `O=S(=O)(O)c1ccc2nc(-c3ccccc3)[nH]c2c1`, in assay [1], the efficacy is -32.6% (inactive). Further, the compound was classed as inactive in assay [2].
The corresponding values for `C[C@@H]1CCC[C@H](C)N1` are -7.35% (inactive) and “inactive”.
The corresponding values for `O=C(CO)[C@@H](O)[C@H](O)[C@@H](O)CO` are 18.6% (inactive) and “inactive”.
For `CNCc1ccccc1`, in that order: -19.2% (inactive) and “inactive”.
With `O=C(NCC(O)CO)c1c(I)c(C(=O)NCC(O)CO)c(I)c(N(CCO)C(=O)CO)c1I` (centres undefined), in assay [1], the efficacy was 35.5% (inactive). Also, the call in assay [2] was inactive.
For `COc1ccnc(CS(=O)c2nc3ccc(OC(F)F)cc3[nH]2)c1OC` (centres undefined), in that order: -31.1% (inactive) and “inactive”.
The corresponding values for `Cc1cc(=O)n(-c2ccccc2)n1C` are -22% (inactive) and “inactive”.
The corresponding values for `COC(=O)c1cc(Cl)c(NC(C)=O)cc1OC` are -16.3% (inactive) and “inactive”.
Turning to `COc1ccc2cc1Oc1cc3c(cc1OC)CC[N+](C)(C)[C@H]3Cc1ccc(cc1)Oc1c(OC)c(OC)cc3c1[C@@H](C2)[N+](C)(C)CC3`, in assay [1], the efficacy is -25.2% (inactive). Further, the outcome in assay [2] was inactive.
For `CCCOc1ccc2c(c1)CC[C@@H]1[C@@H]2CC[C@]2(C)C(OC)CC[C@@H]12` (some centres undefined), in that order: -11.2% (inactive) and “inactive”.
The corresponding values for `COc1cc(OC)nc(O[C@H](C(=O)O)C(OC)(c2ccccc2)c2ccccc2)n1` are 36.2% (inactive) and “inactive”.
`CC(=O)Nc1ncc([N+](=O)[O-])s1`: the efficacy in assay [1] was 20.3% (inactive). Besides, in assay [2], the call was inactive.
The corresponding values for `COc1cccc([C@@]2(O)CCCC[C@@H]2CN(C)C)c1` are -12.5% (inactive) and “inactive”.
For `COC(=O)c1ccc(O)cc1`, in that order: 13.3% (inactive) and “inactive”.
For `COC(=O)/C=C\C(=O)OC`, in that order: 24.5% (inactive) and “inactive”.
`COP(=S)(OC)Oc1cc(Cl)c(Cl)cc1Cl`: the efficacy in assay [1] was -14% (inactive). The compound was called inactive in assay [2].
With `O=C(O)[C@@H](O)[C@H](O)[C@H](O)[C@@H](O)C(=O)O`, the efficacy in assay [1] was -24.9% (inactive). Besides, the outcome in assay [2] was inactive.
The corresponding values for `CN1C(C(=O)Nc2ccccn2)=C(O)c2sccc2S1(=O)=O` are -30.7% (inactive) and “inactive”.
Regarding `O=C(O)CN1C(=O)c2cccc3cccc(c23)C1=O`, the efficacy in assay [1] is 11.9% (inactive). The compound was classed as inactive in assay [2].
The corresponding values for `O=C(c1ccco1)N1CCNCC1` are 12.6% (inactive) and “inactive”.
As to `C[C@]12CCC(=O)C=C1CC[C@@H]1[C@@H]2CC[C@@]2(C)[C@H]1CC[C@]2(C)O`, the efficacy in assay [1] was -23% (inactive). Moreover, in assay [2], the compound was classed as inactive.
For `O=C(N/N=C/c1ccccc1O)c1ccncc1`, in that order: 66.8% (inactive) and “inactive”.
For `CO[C@@H]1[C@@H](OC(N)=O)[C@@H](O)[C@H](Oc2ccc3c(O)c(NC(=O)c4ccc(O)c(CC=C(C)C)c4)c(=O)oc3c2C)OC1(C)C`, in that order: 15.5% (inactive) and “inactive”.
For `CCc1cccc(CC)c1NC(=O)CN(CC(=O)O)CC(=O)O`, in that order: 15.2% (inactive) and “inactive”.
Regarding `N[C@@H](CCC(=O)N[C@@H](CS)C(=O)NCC(=O)O)C(=O)O`, in assay [1], the efficacy is -20.9% (inactive). Further, the result in assay [2] was inactive.
The corresponding values for `Nc1ncnc(Nc2ccccc2)n1` are -14.2% (inactive) and “inactive”.
As for `CC(C)=CCC/C(C)=C/CC/C(C)=C/CCC(=O)OC/C=C(\C)CCC=C(C)C`, the efficacy in assay [1] was 10.8% (inactive). In addition, the compound was called inactive in assay [2].
For `CN(C)CCN1CCN(c2cccc(Cl)c2)C1=O`, in that order: -56.2% (inactive) and “inactive”.
For the compound `CC(=O)Nc1c(I)cc(I)c(C(=O)O)c1I`, the efficacy in assay [1] was -9.82% (inactive). Also, in assay [2], the call was inactive.
Take `COc1ccc(C(=O)N2CCN(CC(=O)N3CCOCC3)CC2)cc1`: the efficacy in assay [1] is -11.2% (inactive). For the same compound, in assay [2], the outcome was inactive.
For the compound `Cc1cccc(C)c1NC(=O)CC12CCCN1CCC2`, in assay [1], the efficacy is -14.9% (inactive). In addition, the outcome in assay [2] was inactive.
For `CC(CCc1ccc2c(c1)OCO2)NN` (centres undefined), in that order: 17.5% (inactive) and “inactive”.
For `N[C@@H](COP(=O)(O)O)C(=O)O`, in that order: -11.1% (inactive) and “inactive”.
As to `CCCCCCCCCCCC(=O)[O][Sn]([CH2]CCC)([CH2]CCC)[O]C(=O)CCCCCCCCCCC`, the efficacy in assay [1] is -17.6% (inactive). Moreover, in assay [2], the outcome was inactive.
For `COc1ccc2c3c1O[C@H]1[C@H](O)CC[C@H]4[C@@H](C2)N(C)CC[C@@]341`, in that order: -11.3% (inactive) and “inactive”.
The corresponding values for `CCCCCCCCCCCCOCCO` are -11.3% (inactive) and “inactive”.
As for `Oc1ccccc1`, the efficacy in assay [1] is 23.9% (inactive). The call in assay [2] was inactive.
The corresponding values for `COc1ccc(-c2ccc3cc(C(=O)O)ccc3c2)cc1C12CC3CC(CC(C3)C1)C2` are 13% (inactive) and “inactive”.
For `O=S(=O)(O)c1cc(I)c(O)c2ncccc12`, in that order: 29.1% (inactive) and “inactive”.
For `O=C(OCC1(COC(=O)c2cccnc2)CCCC(COC(=O)c2cccnc2)(COC(=O)c2cccnc2)C1O)c1cccnc1`, in that order: -19.2% (inactive) and “inactive”.
For `CCOC(=O)/C=C(C)/C=C/C=C(C)/C=C/c1c(C)cc(OC)c(C)c1C`, the efficacy in assay [1] was 27.5% (inactive). Moreover, in assay [2], the compound was classed as inactive.
As for `CC(C)(Oc1ccc(C2CC2(Cl)Cl)cc1)C(=O)O` (centres undefined), in assay [1], the efficacy was 16.1% (inactive). In addition, the outcome in assay [2] was inactive.
The corresponding values for `CC(=O)Oc1cccc(O)c1` are -10.5% (inactive) and “inactive”.
For `CCCCCC=CCC=CCCCCCCCC(=O)OCC`, in that order: 15.2% (inactive) and “inactive”.
The corresponding values for `CCNC(=O)[C@@H]1CCCN1C(=O)[C@H](CCCN=C(N)N)NC(=O)[C@H](CC(C)C)NC(=O)CNC(=O)[C@H](Cc1ccc(O)cc1)NC(=O)[C@H](CO)NC(=O)[C@H](Cc1c[nH]c2ccccc12)NC(=O)[C@H](Cc1cnc[nH]1)NC(=O)[C@@H]1CCC(=O)N1` (HELM PEPTIDE1{[Glp].H.W.S.Y.G.L.R.P.[CCN[*:1]]}$$$$V2.0) are 17.9% (inactive) and “inactive”.
Consider `Nc1nc(N)c(-c2ccccc2)s1`, for which, in assay [1], the efficacy is 13% (inactive). Also, the call in assay [2] was inactive.
In the case of `CN1CC[C@]23c4c5ccc(O)c4O[C@H]2[C@@H](O)CC[C@H]3[C@H]1C5`, the efficacy in assay [1] was 13.6% (inactive). Also, the compound was called inactive in assay [2].
For `Cc1cccc(C)c1NC(=O)CN1CCCCCC1`, in that order: -23% (inactive) and “inactive”.
For `CCOP(=S)(OCC)Oc1ccc2c(C)c(Cl)c(=O)oc2c1`, in that order: 16.9% (inactive) and “inactive”.
For `Cc1onc(-c2ccccc2)c1C(=O)Cl`, in that order: 6.34% (inactive) and “inactive”.
`CNC[C@H](O)[C@@H](O)[C@H](O)[C@H](O)CO`: in assay [1], the efficacy was -10.6% (inactive). Also, in assay [2], the result was inactive.

These data come from PubChem BioAssay (NCATS).
